Drawing on PubChem BioAssay (EPA / NIEHS), this text covers outcome and AC50 for 27 compounds.

Molecules are shown by their SMILES. Where “and” joins values, the source holds several entries; their conditions need not be identical. Equal values may be shown once. Inconclusive results are not listed. More than one record can exist for a structure, and the calls need not agree. Calls of active or inactive are those of the source. Rule for the calls, unless noted: active = hit-call score of the fitted dose curve at least 0.9, where 1 is the maximum; inconclusive = response in the unintended direction; inactive = score below 0.9.

Test [1] deals with Bile acid receptor (Homo sapiens) (UniProt Q96RI1). Description: ATG_FXR_TRANS: Attagene TRANS-FACTORIAL HepG2 Assay for Farnesoid X Receptor (FXR) (AID 2282979).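 Note: hits raise reporter mRNA above DMSO so AC50 marks FXR activation.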 The conditions noted are these: HepG2 Attagene TRANS FXR-GAL4 reporter transcription. The method in brief: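 HepG2 cells transiently transfected with reporter constructs in which a chimeric FXR-GAL4 protein drives a GAL4-UAS reporter; 24 h compound exposure. Reporter mRNA measured by RT-PCR, FAM labelling, HpaI digestion and capillary electrophoresis; gain-of-signal versus DMSO.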

In test [2] the target is Oxysterols receptor LXR-alpha (Homo sapiens) (UniProt Q13133). Description: ATG_LXRa_TRANS: Attagene TRANS-FACTORIAL HepG2 Assay for human Liver X Receptor alpha (LXRa) (AID 2282980). As to conditions: HepG2 Attagene TRANS reporter, LXRa transactivation. The method in brief:
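HepG2 cells were transiently transfected with multiplexed reporter units driven by chimeric LXRa–GAL4 fusion proteins, then dosed for 24 h. Reporter mRNA was quantified by RT-PCR, fluorescent labelling and capillary electrophoresis; gain of signal fitted against DMSO baseline.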

Test [3] has as its target Oxysterols receptor LXR-beta (Homo sapiens) (UniProt P55055). The test can be described thus: ATG_LXRb_TRANS: Attagene TRANS-FACTORIAL HepG2 Assay for human Liver X Receptor beta (LXRb) (AID 2282981). The conditions noted are these: HepG2 Attagene TRANS GAL4-LXRb reporter, mRNA. In a few lines:
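Readout: fluorescent reporter mRNA fragments resolved by capillary electrophoresis after RT-PCR. System: transiently transfected human HepG2, exogenous LXRb-Gal4 chimera driving GAL4-UAS reporter, 24 h dosing. Activity fitted upward against DMSO baseline.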

A short description of test [4]: ATG_M_06_TRANS: Attagene TRANS-FACTORIAL HepG2 Assay for M06 Transcription Factor (Internal Marker) (AID 2282983).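 Note: reporter transcript level by RT-PCR then capillary electrophoresis fluorescence.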 As to conditions: HepG2 Attagene TRANS M06 internal marker reporter. The method in brief: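 In this multiplexed HepG2 system, compounds are incubated 24 h with cells carrying GAL4-UAS reporter units. Reporter RNA is amplified and resolved by capillary electrophoresis, and induction is scored against DMSO.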

For test [5], the target named is Nuclear receptor subfamily 4 group A member 2 (Homo sapiens) (UniProt P43354). Description: ATG_NURR1_TRANS: Attagene TRANS-FACTORIAL HepG2 Assay for human Nuclear Receptor Related Protein 1 (NURR1) (AID 2282985). As to conditions: HepG2 Attagene TRANS reporter, mRNA readout. In a few lines:
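Read-out: reporter mRNA induction by RT-PCR plus capillary electrophoresis with fluorescence detection, after 24 h dosing of transfected HepG2 cells. Exogenous NR-Gal4 chimera activity drives GAL4-UAS reporter; activity fitted upward versus DMSO.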

Test [6] addresses Transcriptional activator Myb (Homo sapiens) (UniProt P10242). Description: ATG_Myb_CIS: Attagene CIS-FACTORIAL HepG2 Assay for human Myeloblastosis (Myb) Proto-Oncogene Transcription Factor (AID 2282986; active = hit-call score of the fitted dose curve at least 0.9, where 1 is the maximum; inactive = score below 0.9). As to conditions: HepG2 Attagene CIS-FACTORIAL Myb reporter transcription; actives raise or lower the signal. The method in brief:
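In this HepG2 transient-transfection format, cis-regulated reporter mRNA is quantified 24 h post-dosing by RT-PCR with capillary electrophoresis, fitted bidirectionally to DMSO baseline.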

Test [7] has as its target Nuclear respiratory factor 1 (Homo sapiens) (UniProt Q16656). The test can be described thus: ATG_NRF1_CIS: Attagene CIS-FACTORIAL HepG2 Assay for human Nuclear Respiratory Factor 1 (NRF1) Orphan Gene (AID 2282987; active = hit-call score of the fitted dose curve at least 0.9, where 1 is the maximum; inactive = score below 0.9). As to conditions: HepG2 NRF1 cis-element reporter, Attagene multiplex; actives raise or lower the signal. The method in brief: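 Using DMSO as baseline, gain- or loss-of-signal was fitted for reporter mRNA levels in HepG2 cells transiently transfected with cis-regulated reporter units. Samples were taken 24 h after dosing and read by RT-PCR with capillary electrophoresis.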

In test [8] the target is Hepatocyte nuclear factor 4-alpha (Homo sapiens) (UniProt P41235). The test can be described thus: ATG_HNF4a_TRANS: Attagene TRANS-FACTORIAL HepG2 Assay for human Hepatocyte Nuclear Factor 4 alpha (HNF4a) (AID 2282982). As to conditions: HepG2 HNF4a transactivation reporter, mRNA readout. The method in brief:
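Transient MRTU transfection of HepG2, 24 h dosing. Readout: reporter mRNA via RT-PCR + capillary electrophoresis, fluorescence; activity fit upward relative to DMSO control.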

Test [9] is described as follows: ATG_M_32_TRANS: Attagene TRANS-FACTORIAL HepG2 Assay for M32 Transcription Factor (Internal Marker) (AID 2282984).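 Note: transcript level of a background control reporter unit measured by RT-PCR and capillary electrophoresis.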 The conditions noted are these: HepG2 Attagene TRANS M32 internal marker reporter. The method in brief:
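Read-out: fluorescent reporter cDNA fragments resolved by capillary electrophoresis after RT-PCR of total RNA. Transfected HepG2 cells were exposed to chemical for 24 h. Activity scored in the positive direction relative to DMSO.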

Sequence of Bile acid receptor (Homo sapiens) (Q96RI1 whole entry, looked up, the tested form may be a part): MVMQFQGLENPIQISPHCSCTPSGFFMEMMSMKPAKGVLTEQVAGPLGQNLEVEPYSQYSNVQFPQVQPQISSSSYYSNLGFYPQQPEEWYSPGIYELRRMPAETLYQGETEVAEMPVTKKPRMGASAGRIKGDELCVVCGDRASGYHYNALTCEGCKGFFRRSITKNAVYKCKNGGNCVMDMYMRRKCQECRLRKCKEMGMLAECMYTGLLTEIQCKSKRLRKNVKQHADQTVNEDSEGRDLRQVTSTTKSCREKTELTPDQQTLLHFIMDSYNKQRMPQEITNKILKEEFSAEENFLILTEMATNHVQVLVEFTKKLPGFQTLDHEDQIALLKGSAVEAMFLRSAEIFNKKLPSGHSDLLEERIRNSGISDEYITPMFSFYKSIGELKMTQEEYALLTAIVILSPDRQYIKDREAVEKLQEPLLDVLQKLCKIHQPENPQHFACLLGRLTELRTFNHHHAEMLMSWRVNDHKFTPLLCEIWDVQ
Sequence of Hepatocyte nuclear factor 4-alpha (Homo sapiens) (P41235 whole entry, looked up): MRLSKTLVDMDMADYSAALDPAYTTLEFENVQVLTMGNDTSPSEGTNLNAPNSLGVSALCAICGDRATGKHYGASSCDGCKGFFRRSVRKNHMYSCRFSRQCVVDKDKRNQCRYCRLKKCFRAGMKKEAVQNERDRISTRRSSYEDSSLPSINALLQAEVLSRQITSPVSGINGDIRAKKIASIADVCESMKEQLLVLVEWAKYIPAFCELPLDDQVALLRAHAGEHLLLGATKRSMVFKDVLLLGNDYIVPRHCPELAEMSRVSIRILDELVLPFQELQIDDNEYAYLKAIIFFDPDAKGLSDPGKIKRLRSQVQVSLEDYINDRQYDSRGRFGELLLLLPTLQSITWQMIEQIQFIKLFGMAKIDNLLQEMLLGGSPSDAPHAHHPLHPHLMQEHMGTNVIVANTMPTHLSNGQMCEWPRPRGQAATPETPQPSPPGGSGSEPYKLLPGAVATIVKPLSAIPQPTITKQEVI
Sequence of Nuclear receptor subfamily 4 group A member 2 (Homo sapiens) (P43354 whole entry, looked up, the tested form may be a part): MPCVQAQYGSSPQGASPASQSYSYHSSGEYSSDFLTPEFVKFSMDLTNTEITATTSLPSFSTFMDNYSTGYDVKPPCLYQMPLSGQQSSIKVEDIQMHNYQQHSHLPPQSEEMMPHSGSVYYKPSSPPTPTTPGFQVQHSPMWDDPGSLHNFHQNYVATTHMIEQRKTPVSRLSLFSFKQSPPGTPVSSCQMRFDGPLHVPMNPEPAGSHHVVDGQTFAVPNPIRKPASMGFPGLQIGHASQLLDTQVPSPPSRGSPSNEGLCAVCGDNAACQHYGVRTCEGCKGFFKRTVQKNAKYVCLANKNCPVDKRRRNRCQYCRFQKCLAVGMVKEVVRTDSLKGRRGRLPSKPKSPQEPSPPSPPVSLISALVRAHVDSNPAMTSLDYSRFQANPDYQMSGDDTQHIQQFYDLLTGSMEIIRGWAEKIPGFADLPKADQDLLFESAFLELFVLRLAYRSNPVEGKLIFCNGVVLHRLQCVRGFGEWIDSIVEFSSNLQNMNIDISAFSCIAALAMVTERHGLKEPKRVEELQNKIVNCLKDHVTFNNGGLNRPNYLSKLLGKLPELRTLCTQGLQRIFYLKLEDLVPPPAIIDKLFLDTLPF
Sequence of Transcriptional activator Myb (Homo sapiens) (P10242 whole entry, looked up): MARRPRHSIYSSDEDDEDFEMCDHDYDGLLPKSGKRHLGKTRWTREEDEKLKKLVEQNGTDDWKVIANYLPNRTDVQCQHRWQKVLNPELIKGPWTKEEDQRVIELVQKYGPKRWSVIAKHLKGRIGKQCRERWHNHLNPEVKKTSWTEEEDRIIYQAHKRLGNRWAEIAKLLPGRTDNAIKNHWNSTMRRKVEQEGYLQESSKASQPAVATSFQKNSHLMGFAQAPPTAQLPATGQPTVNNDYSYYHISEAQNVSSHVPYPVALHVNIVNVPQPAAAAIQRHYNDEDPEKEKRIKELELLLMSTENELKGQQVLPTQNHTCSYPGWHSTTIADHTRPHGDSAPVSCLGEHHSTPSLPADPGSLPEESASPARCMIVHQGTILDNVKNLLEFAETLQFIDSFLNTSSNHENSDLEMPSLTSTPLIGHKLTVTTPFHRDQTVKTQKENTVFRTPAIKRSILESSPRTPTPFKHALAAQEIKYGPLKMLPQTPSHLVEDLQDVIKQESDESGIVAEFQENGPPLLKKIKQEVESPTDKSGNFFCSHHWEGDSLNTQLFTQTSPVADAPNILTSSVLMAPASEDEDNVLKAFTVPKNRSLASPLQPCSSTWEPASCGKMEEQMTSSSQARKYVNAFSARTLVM
Sequence of Nuclear respiratory factor 1 (Homo sapiens) (Q16656 whole entry, looked up): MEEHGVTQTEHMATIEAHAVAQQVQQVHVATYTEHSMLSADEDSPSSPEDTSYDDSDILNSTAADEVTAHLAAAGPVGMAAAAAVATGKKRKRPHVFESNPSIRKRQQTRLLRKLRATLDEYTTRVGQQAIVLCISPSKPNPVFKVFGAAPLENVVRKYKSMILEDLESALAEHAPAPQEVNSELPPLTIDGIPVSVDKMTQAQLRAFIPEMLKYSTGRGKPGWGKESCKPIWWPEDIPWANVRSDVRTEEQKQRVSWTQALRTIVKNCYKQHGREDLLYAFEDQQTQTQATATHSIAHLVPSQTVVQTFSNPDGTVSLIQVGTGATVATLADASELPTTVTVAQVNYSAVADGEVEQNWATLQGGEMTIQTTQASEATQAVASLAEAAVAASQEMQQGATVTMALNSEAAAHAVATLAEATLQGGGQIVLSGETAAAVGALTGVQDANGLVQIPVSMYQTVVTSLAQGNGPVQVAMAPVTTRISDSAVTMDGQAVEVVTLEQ
Sequence of Oxysterols receptor LXR-alpha (Homo sapiens) (Q13133 whole entry, looked up, the tested form may be a part): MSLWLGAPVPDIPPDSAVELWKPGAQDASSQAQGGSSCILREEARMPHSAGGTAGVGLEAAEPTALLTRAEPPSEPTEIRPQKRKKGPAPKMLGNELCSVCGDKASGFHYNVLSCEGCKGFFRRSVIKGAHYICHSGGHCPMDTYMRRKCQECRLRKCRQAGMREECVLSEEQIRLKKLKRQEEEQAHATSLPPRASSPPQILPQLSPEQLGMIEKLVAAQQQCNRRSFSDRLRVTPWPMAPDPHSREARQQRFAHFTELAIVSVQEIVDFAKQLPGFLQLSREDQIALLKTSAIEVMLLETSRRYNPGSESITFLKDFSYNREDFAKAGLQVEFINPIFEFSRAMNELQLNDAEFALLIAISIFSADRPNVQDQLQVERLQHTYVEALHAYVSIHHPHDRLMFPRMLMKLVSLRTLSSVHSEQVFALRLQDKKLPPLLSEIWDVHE
Sequence of Oxysterols receptor LXR-beta (Homo sapiens) (P55055 whole entry, looked up, the tested form may be a part): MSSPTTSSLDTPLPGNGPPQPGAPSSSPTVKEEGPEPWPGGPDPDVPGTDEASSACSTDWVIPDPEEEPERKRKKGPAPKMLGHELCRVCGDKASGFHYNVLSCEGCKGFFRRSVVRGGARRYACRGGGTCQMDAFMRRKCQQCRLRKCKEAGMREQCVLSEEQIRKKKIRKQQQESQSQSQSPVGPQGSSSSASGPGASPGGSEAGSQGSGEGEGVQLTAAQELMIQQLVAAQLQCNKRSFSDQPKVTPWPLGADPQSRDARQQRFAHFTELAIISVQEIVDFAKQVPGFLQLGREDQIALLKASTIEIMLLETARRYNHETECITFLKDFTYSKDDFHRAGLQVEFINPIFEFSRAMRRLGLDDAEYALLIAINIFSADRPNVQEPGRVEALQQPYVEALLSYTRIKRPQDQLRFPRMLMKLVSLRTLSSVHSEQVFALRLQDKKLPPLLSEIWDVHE

On to `NNc1nc(-c2ccc([N+](=O)[O-])cc2)cs1`, for which the call in test [1], in test [2], in test [3], in [4], in test [5] and in test [6] was inactive. Moreover, in test [7], the call was inactive.
For `O=CC(F)(F)C(F)(F)C(F)(F)C(F)F`, the compound was classed as inactive in [1], in [2], in [3], in test [4], in test [5] and in test [6]. Moreover, the compound was classed as inactive in test [7].
Take `CCN(CC)CC`: the compound was classed as inactive in test [1], in test [2], in test [4], in test [6] and in test [7].
Regarding `C=CC(=O)OCCC(F)(F)C(F)(F)C(F)(F)C(F)(F)C(F)(F)C(F)(F)C(F)(F)C(F)(F)F`, the compound was called inactive in test [1], in test [2], in test [3], in test [8], in [9] and in test [6]. The result in test [7] was inactive.
For the compound `CCCCCCOC(=O)c1ccc(O)cc1`, the call in [1], in test [2], in [3], in [8], in test [4] and in test [9] was inactive. Moreover, the compound was classed as inactive in [6]. The AC50 in test [7] was 58.5 µM (active).
For `CCOC(OCC)C(=O)c1ccccc1`, the result in [1], in test [2], in test [9], in test [6] and in test [7] was inactive.
On to `CC(=O)CC(C)C`, for which the call in test [1], in test [2], in [3], in [8], in test [4] and in test [6] was inactive. Also, in test [7], the compound was called inactive.
With `CC1COCc2cc3c(cc21)C(C)(C)C(C)C3(C)C` (stereo not drawn), the compound was classed as inactive in test [1], in test [2], in [3], in test [4], in test [5] and in test [7]. Moreover, in test [6], the AC50 is 162 µM (active).
`O=CC(F)(F)C(F)(F)C(F)(F)F`: the compound was called inactive in test [1], in test [2], in [3], in test [9], in [5] and in test [6]. In [7], the compound was called inactive.
Take `CC1CCC(C(=O)O)CC1` (stereo not drawn): the result in [1], in test [2], in test [3], in test [8], in test [9] and in test [6] was inactive. Also, the outcome in [7] was inactive.
For the compound `CC(O)COc1ccccc1` (stereo not drawn), the result in [1], in test [2], in [9], in [6] and in test [7] was inactive. Besides, in [3], the AC50 was 26.1 µM (active).
Take `FC(F)(F)C(F)(F)C(F)(F)Br`: the result in test [1], in [2], in test [3], in [8], in [9] and in test [6] was inactive. In test [7], the compound was called inactive.
For the compound `O=C(NCc1ncc(C(F)(F)F)cc1Cl)c1c(Cl)cccc1Cl`, the result in test [1], in test [2], in test [8], in test [4], in test [9] and in test [6] was inactive. In addition, the compound was classed as inactive in test [7].
For the compound `C=CC(=O)OCCC(F)(F)C(F)(F)C(F)(F)C(F)(F)C(F)(F)C(F)(F)F`, the outcome in [1], in test [2], in test [4], in test [5], in test [6] and in test [7] was inactive.
In the case of `FC1(F)C=CC(F)(F)C1(F)F`, the call in test [1], in [2], in test [6] and in test [7] was inactive.
Take `O=C1c2ccccc2C(=O)c2c(O)c(O)cc(O)c21`: the result in test [1], in [2], in [3], in [8], in test [4] and in [9] was inactive. Further, the compound was classed as inactive in test [6] and in test [7]. The AC50 in test [5] is 47 µM (active).
Turning to `FC(OC(F)(F)C(F)(F)C(F)(F)F)C(F)(F)F` (stereo not drawn), the compound was called inactive in test [1], in test [2], in [3], in test [4], in test [6] and in test [7].
Take `O=C(O)CCC(F)(F)C(F)(F)C(F)(F)C(F)(F)C(F)(F)F`: the call in test [1], in test [2], in test [3], in test [8], in [4] and in test [9] was inactive. Further, the outcome in [5], in test [6] and in test [7] was inactive.
Consider `O=S(=O)(O)C(F)(F)C(F)(F)C(F)(F)C(F)(F)C(F)(F)C(F)(F)C(F)(F)C(F)(F)C(F)(F)C(F)(F)F`, for which the compound was classed as inactive in test [1], in test [2], in test [8], in [4], in [5] and in test [6]. In addition, the result in test [7] was inactive.
Turning to `c1ccc(CNc2ncnc3c2ncn3C2CCCCO2)cc1` (stereo not drawn), the compound was called inactive in [1], in [2], in test [3], in [8], in [4] and in [9]. Besides, the call in test [5], in test [6] and in [7] was inactive.
With `O=C1C=CC(=O)N1c1cccc(N2C(=O)C=CC2=O)c1`, the outcome in [1], in test [2], in test [3], in [8], in [4] and in [6] was inactive. In addition, in test [7], the compound was called inactive.
For the compound `C=Cc1ccc(O)c(OC)c1`, the outcome in test [1], in [2], in test [8], in test [9], in test [6] and in test [7] was inactive.
Turning to `CCCCc1oc2ccccc2c1C(=O)c1cc(I)c(OCCN(CC)CC)c(I)c1`, the compound was classed as inactive in [1], in [2], in [3], in test [9] and in test [6].
For the compound `NCc1cccc(CN)c1`, the compound was called inactive in test [1], in test [2], in [4], in test [5], in test [6] and in test [7].
`O=C(O)C(F)(F)OC(F)(F)C(F)(F)OC(F)(F)C(F)(F)OC(F)(F)C(F)(F)C(F)(F)C(F)(F)F`: the AC50 in test [1] is 27 µM (active); in [8], 84.7 µM (active); in [5] it was 13.4 µM (active) and 16.6 µM (active). The result in test [1], in test [3], in [8], in test [4], in [9] and in test [6] was inactive. The result in test [7] was inactive.
Regarding `OCC(CO)(CBr)CBr`, the call in test [1], in test [2], in test [3], in [8], in test [6] and in test [7] was inactive.
Turning to `OCCN1CN(CCO)CN(CCO)C1`, the compound was called inactive in [1], in test [2], in test [3], in [8], in [6] and in [7].
